The source of these data is PubChem BioAssay (NCATS).

The target of assay [1] is Aldehyde dehydrogenase, mitochondrial (Homo sapiens) (UniProt P05091). The assay can be described thus: qHTS for Inhibitors of the Aldehyde Dehydrogenase Family (ALDH2) Confirmatory screens (AID 2061303; active means well fitted inhibition curve with a large enough effect; title and protocol of this record describe different tests; further: nearly all actives have a fitted effect of over 45% in size). To be noted: ALDH inhibition qHTS; series mostly up to 45.4 µM. (Quantitative high-throughput screening tests each substance at several concentrations.)
Assay [2] is described as follows: qHTS for Inhibitors of the Aldehyde Dehydrogenase Family (ALDH1A2, ALDH1A3, ALDH2, ALDH3A1) (AID 2061307). Further: nearly all actives have a fitted effect of over 50% in size. On Potency: test system not described further here. To be noted: ALDH inhibition qHTS; series mostly up to 50.3 µM.
Assay [3] addresses Aldehyde dehydrogenase, mitochondrial (Homo sapiens) (UniProt P05091). The assay can be described thus: qHTS for Inhibitors of the Aldehyde Dehydrogenase Family (ALDH2) Primary screen (AID 2061308). Further: nearly all actives have a fitted effect of over 55% in size. To be noted: ALDH2 enzyme inhibition qHTS, 1536-well; series mostly up to 56 µM.
In assay [4] the target is Retinaldehyde dehydrogenase 3 (Homo sapiens) (UniProt P47895). The assay can be described thus: qHTS for Inhibitors of the Aldehyde Dehydrogenase Family (ALDH1A3) Confirmatory screens (AID 2061311). Further: nearly all actives have a fitted effect of over 60% in size. To be noted: ALDH inhibition qHTS; series mostly up to 46 µM.
Assay [5] shares this target. Nature of the assay: qHTS for Inhibitors of the Aldehyde Dehydrogenase Family (ALDH1A3) Primary screen (AID 2061315). To be noted: ALDH inhibition qHTS; series mostly up to 56 µM.
Assay [6] concerns the target Retinal dehydrogenase 2 (Homo sapiens) (UniProt O94788). Nature of the assay: qHTS for Inhibitors of the Aldehyde Dehydrogenase Family (ALDH1A2) Confirmation screens (AID 2061314). Further: nearly all actives have a fitted effect of over 65% in size. As to conditions: ALDH1A2 enzyme inhibition qHTS confirmation; series mostly up to 45.9 µM.
In assay [7] the target is Aldehyde dehydrogenase 1A1 (Homo sapiens) (UniProt P00352). Nature of the assay: qHTS for Inhibitors of the Aldehyde Dehydrogenase Family (ALDH1A1) Confirmatory screens (AID 2061316). Further: nearly all actives have a fitted effect of over 65% in size. To be noted: ALDH inhibition qHTS; series mostly up to 47.3 µM.

SMILES strings stand for the structures. Inconclusive results are not listed. Active and inactive are the calls of the source. Unless noted, the call rests on the fitted dose curve; in most records, active means well fitted curve in the direction sought with a large enough effect; inconclusive means small, poorly fitted or top-dose-only effect, or another doubt; inactive means no such curve, though single readings can be large; an effect the other way counts as inactive or inconclusive.
Potency means the concentration at half of the fitted maximal effect.

For the compound `N#Cc1nc(Nc2cccc(Br)c2)nc(NC2CCCC2)n1`, the Potency entry in assay [1], in assay [3], in assay [4] and in assay [5] was “inactive” each time. Also, the Potency in assay [2] was 10.1 µM (active).

On to `Cc1ccc(Cl)cc1NS(=O)(=O)c1cc2c(cc1F)NC(=O)CC2`, for which the Potency in assay [1] was 12.6 µM (active); in assay [2], 28.2 µM (active); in assay [4] it was 12.6 µM (active). Also, the Potency result in assay [3] and in assay [5] was “inactive” each time.

For `N#Cc1c(-c2ccc(F)cc2)no[n+]1[O-]`, the Potency result in assay [1], in assay [3], in assay [4] and in assay [5] was “inactive” each time. In addition, the Potency in assay [2] is 12.7 µM (active).

Turning to `NC(=O)C1CCN(c2ncc(-c3ccc4c(c3)OCCO4)s2)CC1`, the Potency is 0.896 µM (active) in assay [1]; 7.12 µM (active) in assay [2]; 7.98 µM (active) in assay [4]; 8.96 µM (active) in assay [6]; 0.712 µM (active) in assay [7]. The Potency result in assay [3] is “inactive”.

As to `Oc1cccc2cc(C3CC3)cnc12`, the Potency result in assay [1], in assay [3] and in assay [5] was “inactive” throughout. Moreover, the results for the Potency in assay [2] and in assay [4] were 0.634 µM (active) and 31.6 µM (active), respectively.

Take `CCOC(=O)c1ccoc1-c1ccc2ncnc(NCc3ncc[nH]3)c2c1`: the Potency entry in assay [1], in assay [2], in assay [3], in assay [4] and in assay [5] was “inactive” each time.

Consider `COc1ccc(C2Nc3ccccc3C(=O)N2Cc2cccc(C(F)(F)F)c2)cc1COc1ccc(NC(C)=O)cc1` (stereo not given), for which the Potency in assay [1] is 11.2 µM (active); in assay [2], 4 µM (active); in assay [4] it was 10 µM (active). Further, the Potency entry in assay [3] and in assay [5] was “inactive” in each case.

As to `CN1CCc2sc(NC(=O)Cc3ccccc3)c(C(=O)Nc3ccc(Cl)cc3)c2C1`, the Potency result in assay [1], in assay [2], in assay [3], in assay [4] and in assay [5] was “inactive” throughout.

Turning to `OCc1cccc(-c2noc(-c3ccccc3F)n2)c1`, the Potency entry in assay [1], in assay [3], in assay [6] and in assay [7] was “inactive” each time. Besides, the Potency in assay [2] was 10.7 µM (active); in assay [4] it was 5.65 µM (active).

With `Oc1ccc(Oc2ccccc2F)c2cccnc12`, the Potency in assay [1] was 4.49 µM (active); in assay [2], 17 µM (active); in assay [4], 2.01 µM (active); in assay [6], 2.01 µM (active); in assay [7], 5.04 µM (active). For the same compound, in assay [3], the Potency entry is “inactive”.

With `Cc1cccc(S(=O)(=O)NC2CCN(C#N)C2)c1` (stereo not given), the Potency entry in assay [1], in assay [2], in assay [3], in assay [4] and in assay [5] was “inactive” throughout. Also, in assay [7], the Potency is 11.3 µM (active).

Turning to `O=C(NCCN1CCCC1)[C@H](Cc1ccc(OS(=O)(=O)c2cccc3cnccc23)cc1)NS(=O)(=O)c1cccc2cnccc12`, the Potency result in assay [1], in assay [2], in assay [3], in assay [4] and in assay [5] was “inactive” each time.

In the case of `Cc1cccc(Nc2nc(C#N)nc(NC3CCCC3)n2)c1`, the Potency in assay [1] is 2.51 µM (active); in assay [2], 0.447 µM (active); in assay [4], 17.8 µM (active). Besides, the Potency result in assay [3] and in assay [5] was “inactive” throughout.

For `N#Cc1c(C(=O)c2cccs2)no[n+]1[O-]`, the Potency is 3.98 µM (active) in assay [1]; 2.24 µM (active) in assay [2]; 0.282 µM (active) in assay [3]; 1.59 µM (active) in assay [4]; 3.16 µM (active) in assay [6]; 0.225 µM (active) in assay [7].

Regarding `O=C(NC1CCCc2c1cnn2-c1ccc(F)cc1F)c1ccc(C(=O)c2ccccc2)cc1` (stereo not given), the Potency entry in assay [1], in assay [2], in assay [3], in assay [4] and in assay [5] was “inactive” throughout.

As to `Cc1cccc(C[C@H](C(=O)O)N2C(=O)c3ccc(C(=O)O)cc3C2=O)c1`, the Potency entry in assay [1], in assay [2], in assay [3], in assay [4], in assay [5] and in assay [7] was “inactive” throughout.

Take `O=C(O)c1cccc(-c2noc(-c3cccc(Cl)c3)n2)c1`: the Potency result in assay [1] and in assay [3] was “inactive” each time. Also, the Potency in assay [2] is 0.381 µM (active); in assay [4] it was 0.201 µM (active); in assay [5] it was 0.562 µM (active).

On to `Cc1ccnc(NC(=S)N2CCN(c3ccc(N)cc3)CC2)c1`, for which the Potency entry in assay [1], in assay [2], in assay [3], in assay [4] and in assay [5] was “inactive” throughout.

Consider `COc1ccc(C2Nc3ccccc3C(=O)N2Cc2ccccc2)cc1COc1ccc(NC(=O)c2ccccc2)cc1` (stereo not given), for which the Potency result in assay [1], in assay [3], in assay [4] and in assay [5] was “inactive” throughout. For the same compound, the Potency in assay [2] is 1.59 µM (active).

As for `COc1ccc(C2Nc3ccccc3C(=O)N2Cc2ccccc2C(F)(F)F)cc1COc1ccc(NC(C)=O)cc1` (stereo not given), the figures for the Potency in assay [1], in assay [2] and in assay [4] were 0.316 µM (active), 2.25 µM (active) and 15.9 µM (active), respectively. In addition, the Potency result in assay [3] and in assay [5] was “inactive” in each case.

With `O=C(O)c1cccc(-c2noc(-c3cccc(C(F)(F)F)c3)n2)c1`, the Potency entry in assay [1], in assay [3], in assay [6] and in assay [7] was “inactive” in each case. Also, the Potency in assay [2] is 0.956 µM (active); in assay [4], 0.504 µM (active).

Take `CC(C)(C)CNc1nc(C#N)nc(Nc2ccccc2)n1`: the Potency result in assay [1], in assay [3], in assay [4] and in assay [5] was “inactive” each time. Also, the Potency in assay [2] was 12.7 µM (active).

In the case of `O=C(O)c1ccc(O)c2ncc(N3CCCN(C4CCCC4)CC3)cc12`, the Potency result in assay [1], in assay [2], in assay [3], in assay [6] and in assay [7] was “inactive” each time. Moreover, the Potency in assay [4] is 14.2 µM (active).

As for `COc1cc(NS(=O)(=O)c2ccc([N+](=O)[O-])cc2)c2ncccc2c1`, the Potency in assay [1] is 7.08 µM (active); in assay [2], 0.712 µM (active); in assay [3], 20 µM (active); in assay [4], 10 µM (active); in assay [6], 3.16 µM (active); in assay [7] it was 5.65 µM (active).

As for `CNc1oc(-c2cccc(-c3ccccc3)c2)nc1C#N`, the Potency in assay [1] is 15.8 µM (active); in assay [2] it was 17.8 µM (active); in assay [4] it was 25.1 µM (active). Moreover, the Potency result in assay [3], in assay [5] and in assay [7] was “inactive” throughout.
